Screening data deposited in PubChem by The Scripps Research Institute Molecular Screening Center.
TEAD-YAP block: TEAD-YAP interaction inhibition, primary screen, TEAD-YAP interaction inhibitor project, luminescence, HEK-TIYL cells; TEAD-Gal4/YAP UAS-luciferase luminescence; 640,000 tested, 1.4% active; inhibition, % at 9.12 µM; AID 1259422, 2018; in the data active means inhibition above about 32%;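 further: 0% = median of test compound wells and 100% = reference inhibitor wells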
FBW7 activator: FBW7 E3 ligase activators, primary screen, biochemical, AlphaScreen, human. F-box/WD repeat-containing protein 7 (Homo sapiens), Q969H0. AlphaScreen FBW7–phospho-cyclin E peptide binding, activator screen. normalized activity (activation), % at 26.1 µM. 650,000 tested, 0.13% active. AID 1259310, 2017; in the data active means normalized activity above about 1.9%;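 further: purified mutant Fbw7 with reduced substrate affinity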
MITF primary: MITF inhibitors, primary screen, biochemical, AlphaScreen, human; Microphthalmia-associated transcription factor (Homo sapiens), O75030; inhibition, % at 2.6 µM; 650,000 tested, 0.91% active; AlphaScreen MITF homodimerization, bead proximity signal; in the data active means inhibition above about 50%;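 further: 0% = vehicle wells with protein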
GPR151 ag: activators of human GPR151, primary screen, cell-based, PathHunter beta-arrestin, luminescence | G-protein coupled receptor 151 (Homo sapiens), Q8TDV0 | PathHunter beta-arrestin GPR151 cells | activation, % at 11.2 µM | 650,000 tested, 1% active | AID 1508602, 2020; in the data active means activation above about 4.9%;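 further: 0% = median of compound wells and 100% = cells with positive control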
Target sequence (Q8TDV0 whole entry, looked up): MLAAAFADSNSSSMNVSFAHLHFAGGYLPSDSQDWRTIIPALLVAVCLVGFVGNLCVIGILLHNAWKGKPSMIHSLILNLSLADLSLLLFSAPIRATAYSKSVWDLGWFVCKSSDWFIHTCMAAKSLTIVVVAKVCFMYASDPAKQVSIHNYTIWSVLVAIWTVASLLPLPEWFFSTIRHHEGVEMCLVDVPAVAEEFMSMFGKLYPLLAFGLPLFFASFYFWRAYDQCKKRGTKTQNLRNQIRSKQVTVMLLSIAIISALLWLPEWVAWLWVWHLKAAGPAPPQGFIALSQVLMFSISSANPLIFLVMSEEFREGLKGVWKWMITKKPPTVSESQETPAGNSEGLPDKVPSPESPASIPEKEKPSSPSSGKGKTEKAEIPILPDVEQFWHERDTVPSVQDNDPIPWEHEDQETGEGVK
* marks the source's active call; other numbers are inactive results. This is a sample that favours compounds with a hit; in the whole collection about 3.4% have one here.

SMILES | TEAD-YAP block | FBW7 activator | MITF primary | GPR151 ag
S=C(NCc1ccc(Cl)cc1)Nc1ccncc1 | 44* | 0 | 9 | 1
COc1ccc(CNc2nc3ccc(-c4ccncc4)cc3s2)cc1 | -40 | 60* | 30 | 0
Cc1ccccc1C(=O)OCC(=O)c1cc(C)n(Cc2ccco2)c1C | 69* | 0 | 14 | -1
CCc1ccc2nc(SCC(N)=O)c(C#N)cc2c1 | 50* | 0 | -9 | 1
COc1ccc(CN2C(=O)NC(=O)/C(=C/c3cnc(SC)nc3)C2=O)cc1 | 2 | 0 | 2 | 3
CCCn1cnc2c(-c3cccc(Cl)c3)csc2c1=O | -45 | 1 | 3 | -1
Cc1cc(C)nc(NS(=O)(=O)c2ccc(Nc3ncnc(N)c3[N+](=O)[O-])cc2)n1 | -3 | 0 | -1 | 2
COc1ccc(OC)c(/C=N\NC(=O)c2sc(N)nc2C)c1 | -4 | 0 | -1 | -1
O=C(NCc1ccco1)c1cccn2c(=O)c3cc4ccccc4cc3nc12 | -8 | 0 | -5 | -1
COc1ccc(N2Cc3ccc(C(=O)N/N=C/c4ccco4)cc3C2)cc1 | -21 | 1 | 23 | 0
O=S(=O)(Cc1ccc(Cl)cc1)Nc1ccc2c(c1)OCCO2 | 41* | 0 | 3 | 0
CSc1ncc(/C=C2/C(=O)NC(=O)N(c3ccccc3Cl)C2=O)cn1 | -7 | 0 | -3 | 0
COc1ccccc1C1C(C(=O)OC2CCCC2)=C(C)NC2=C1C(=O)CC(c1ccccc1)C2 (stereo not drawn) | -2 | 2.6* | 2 | 1
O=C(c1ccc2cncc(-c3ccccc3)c2n1)N1CCCCC1 | 50* | -1 | -16 | -1
Oc1ccc(Nc2nccn3c(-c4cccc(F)c4)cnc23)cc1 | 65* | 0 | -2 | -1
CC1(C)[C@H]2CC=C(CN3CCC(Oc4cccc(C(=O)N5CCOCC5)c4)CC3)[C@@H]1C2 | -4 | 0 | 16 | 1
Cc1ccc(-c2ncn(-c3ccc(Nc4nccc(-c5ccc(N)nc5)n4)cc3)n2)cn1 | 41* | 5.4* | 6 | 0
CC(=O)c1ccc(C(=O)NCCOc2ccccc2)cc1 | 68* | 1 | 0 | -5
CCn1c(=N)n(CC(=O)c2ccc(Br)cc2)c2ccccc21 | -28 | 3.4* | -6 | -1
COc1ccc(OC)c(C(=O)COc2ccccc2C#N)c1 | 41* | 0 | 19 | 0
C=CCOc1ccc(/C=C2/C(=O)N(C)C(=S)N2C)cc1 | -30 | 0 | 2 | 1
CC(=O)c1cccc(Nc2c3c(nc4ccccc24)CCC3)c1 | 56* | 0 | -4 | 0
COc1ccc(/C=C(/C#N)c2cccc(F)c2)c(OC)c1 | 43* | 0 | -3 | -1
CCN(CC)C(=O)C1CCCN(c2nc(N)c3ncn(-c4ccsc4)c3n2)C1 (stereo not drawn) | 51* | 0 | 2 | 0
CCc1ccc2c(c1)NC(=O)C2(C)Cc1cccc(C(=O)OC)c1 (stereo not drawn) | 44* | 0 | 2 | 1
SMILES | TEAD-YAP block | FBW7 activator | MITF primary | GPR151 ag
O=C(/C=C\Nc1cccc(F)c1)c1cccs1 | -4 | 0 | 8 | -2
COc1ccc2c(c1)O[C@@H]1COc3cc(OC)c(OC)cc3[C@@H]1C2=O | 32* | 0 | 33 | 0
CC(C)CC(c1nnnn1C1CCCCC1)N1CCN(C(=O)c2ccco2)CC1 (stereo not drawn) | 1 | 0 | -3 | -1
COc1ccc(C(=O)N/N=C(\C)CC(=O)NCc2ccco2)cc1OC | 35* | 0 | -8 | 0
O=C(O)c1cc(S(=O)(=O)NCc2ccccc2)ccc1F | -5 | 0 | 9 | 0
c1ccc(-n2cnc3c(NCc4nc5ccccc5[nH]4)nc(Nc4ccccn4)nc32)cc1 | 53* | 0 | -3 | -1
CCOC(=O)C1(Cc2cccc(OC)c2)CCN(Cc2c(C)nc3sccn23)CC1 | 26 | 0 | 12 | 1
CN(C)c1cccc2c1C(=O)c1ccccc1C2=O | 2 | -1 | 55* | 2
Cc1cnc(Nc2nccc3ccccc23)nc1Nc1ccc2c(c1)OCO2 | 6 | 0 | -4 | -1
COCCCn1c(C)cc(C(=O)CSc2ncnc3sccc23)c1C | 43* | 0 | 14 | 0
Cc1ccc(/C=C/c2ccncc2)cc1 | 51* | 0 | -5 | -6
